Laboratory results published in PubChem BioAssay (NCI).
Compounds without any hit were thinned out: in the full panel of roughly 83,000, 20% have a hit.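 Plates (96-well) were seeded with cells, treated with compound at one concentration, and incubated for 48 hours before percent growth was determined.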 A number with no mark means an inactive call. Active and inactive are the calls of the source. The calls were made as follows: active = growth percent below 10; inactive = the rest.

Key:
Test in all cases: NCI-60 one-dose screen, 48 h (100 = growth as untreated, 0 = no growth, -100 = all killed)
Conditions in all cases: 10 µM unless noted
[1] = tested on: SR leukemia
[2] = tested on: RPMI-8226 leukemia
[3] = tested on: OVCAR-8 ovarian
[4] = tested on: OVCAR-5 ovarian
[5] = tested on: OVCAR-4 ovarian
[6] = tested on: SK-OV-3 ovarian
[7] = tested on: IGROV1 ovarian
[8] = tested on: OVCAR-3 ovarian
[9] = tested on: HS 578T breast
[10] = tested on: NCI/ADR-RES ovarian
[11] = tested on: T-47D breast
[12] = tested on: BT-549 breast
[13] = tested on: MDA-MB-435 melanoma
[14] = tested on: SW-620 colon
[15] = tested on: MCF7 breast
[16] = tested on: HCT-116 colon
[17] = tested on: HCC-2998 colon
[18] = tested on: KM12 colon

COc1cc(-c2nc3sc4c(c3c(=O)[nH]2)CCCCCC4)cc(OC)c1OC
growth [1]: 15.5%
growth [2]: 7.95% (active)
growth [3]: 25.2%
growth [4]: 37.8%
growth [5]: 61.6%
growth [6]: 14.2%
growth [7]: 34.5%
growth [8]: -3.03% (active)
growth [9]: 5.2% (active)
growth [10]: -6.9% (active)
growth [11]: 32.8%
growth [12]: 53.1%
growth [13]: -18% (active)
growth [14]: 30.3%
growth [15]: 15%
growth [16]: 20.3%
growth [17]: -1.77% (active)
growth [18]: 28.6%

CCOC(=O)CCN(c1c(Cl)ssc1=O)C(C)C
growth [1]: 134%
growth [2]: 105%
growth [3]: 97.2%
growth [4]: 87.2%
growth [5]: 106%
growth [6]: 116%
growth [7]: -5.46% (active)
growth [8]: 128%
growth [9]: 103%
growth [10]: 105%
growth [11]: 112%
growth [12]: 95.7%
growth [13]: 107%
growth [14]: 99.3%
growth [15]: 89.7%
growth [16]: 93.4%
growth [17]: 115%
growth [18]: 113%

Nc1nc2c(c(=O)[nH]1)C1(C(=O)Nc3ccccc31)c1c(nc(N)[nH]c1=O)N2
growth [1]: 111%
growth [2]: 96.2%
growth [3]: 114%
growth [4]: 112%
growth [5]: 102%
growth [6]: 108%
growth [7]: 101%
growth [8]: 103%
growth [9]: 110%
growth [10]: 102%
growth [11]: 92.3%
growth [12]: 102%
growth [13]: 106%
growth [14]: 97.3%
growth [15]: 94.8%
growth [16]: 116%
growth [17]: 114%
growth [18]: 101%

NS(=O)(=O)c1cc2c(cc1Cl)NC=NS2(=O)=O
growth [1]: 96.1%
growth [2]: 104%
growth [3]: 102%
growth [4]: 100%
growth [5]: 107%
growth [6]: 110%
growth [7]: 109%
growth [8]: 117%
growth [9]: 118%
growth [10]: 108%
growth [11]: 97.7%
growth [12]: 95.9%
growth [13]: 102%
growth [14]: 111%
growth [15]: 96.9%
growth [16]: 98%
growth [17]: 93.4%
growth [18]: 106%

[N-]=[N+]=NCc1ncc(-c2ccc(C(F)(F)F)cc2)c(NC2CCCCCC2)n1
growth [1]: 5.36% [50 µM] (active)
growth [2]: 53.3% [50 µM]
growth [3]: 70.8% [50 µM]
growth [4]: 90.7% [50 µM]
growth [5]: 88.3% [50 µM]
growth [6]: 90.1% [50 µM]
growth [7]: 75.9% [50 µM]
growth [8]: 61.4% [50 µM]
growth [9]: 83.1% [50 µM]
growth [10]: 88.4% [50 µM]
growth [11]: 63.1% [50 µM]
growth [12]: 81.9% [50 µM]
growth [13]: 61.6% [50 µM]
growth [14]: 75.4% [50 µM]
growth [15]: 66.2% [50 µM]
growth [16]: 40.5% [50 µM]
growth [17]: 85.8% [50 µM]
growth [18]: 46.8% [50 µM]

N#Cc1c(-c2ccccc2)cc(-c2ccccc2)n(CC(=O)O)c1=O
growth [1]: 25%
growth [2]: 50.4%
growth [3]: 57.1%
growth [4]: 94.4%
growth [5]: 93%
growth [6]: 99.9%
growth [7]: 61.4%
growth [8]: 17.7%
growth [9]: 51.6%
growth [10]: 26.2%
growth [11]: 45.3%
growth [12]: 25.8%
growth [13]: -10.6% (active)
growth [14]: 32.8%
growth [15]: 34.8%
growth [16]: 39.2%
growth [17]: 82.4%
growth [18]: 41.3%

C[C@]12CCC(=O)C=C1CCC1C2[C@@H](O)C[C@@]2(C)C1CC[C@]2(O)C(=O)COC(=O)CCC(=O)O (stereo partly drawn)
growth [1]: 105%
growth [2]: 63.6%
growth [3]: 95.6%
growth [4]: 99.4%
growth [5]: 102%
growth [6]: 89%
growth [7]: 93.6%
growth [8]: 123%
growth [9]: 138%
growth [10]: 95.7%
growth [11]: 114%
growth [12]: 100%
growth [13]: 96.3%
growth [14]: 113%
growth [15]: 102%
growth [16]: 106%
growth [17]: 98%
growth [18]: 109%

NS(=O)(=O)c1cc(C2(O)NC(=O)c3ccccc32)ccc1Cl (stereo not drawn)
growth [1]: 91.9%
growth [2]: 93.2%
growth [3]: 103%
growth [4]: 99.1%
growth [5]: 112%
growth [6]: 108%
growth [7]: 97.1%
growth [8]: 123%
growth [9]: 118%
growth [10]: 107%
growth [11]: 109%
growth [12]: 97.7%
growth [13]: 101%
growth [14]: 109%
growth [15]: 102%
growth [16]: 98.9%
growth [17]: 109%
growth [18]: 111%

CCOC(=O)/C=C1/SC(=Nc2ccc(C#N)cc2)N(Cc2ccco2)C1=O
growth [1]: 0.973% (active)
growth [2]: -33.8% (active)
growth [3]: 54.2%
growth [4]: 37.4%
growth [5]: 51.2%
growth [6]: 91.7%
growth [7]: 26.3%
growth [8]: 17.9%
growth [9]: 65.4%
growth [10]: 40.9%
growth [11]: 12.1%
growth [12]: 44.8%
growth [13]: 50.5%
growth [14]: 12%
growth [15]: 12.6%
growth [16]: -61.6% (active)
growth [17]: 64.7%
growth [18]: 60.9%

N#Cc1ccc(-c2csc(Nc3ccc4nc5n(c(=O)c4c3)CCC5)n2)cc1
growth [1]: 93.6%
growth [2]: 109%
growth [3]: 106%
growth [4]: 103%
growth [5]: 109%
growth [6]: 176%
growth [7]: 107%
growth [8]: 116%
growth [9]: 115%
growth [10]: 105%
growth [11]: 102%
growth [12]: 98.4%
growth [13]: 103%
growth [14]: 103%
growth [15]: 92%
growth [16]: 96.2%
growth [17]: 116%
growth [18]: 103%

CCN(Cc1cccc(S(=O)(=O)[O-])c1)c1ccc(C(=C2C=CC(=[N+](CC)Cc3cccc(S(=O)(=O)O)c3)C=C2)c2ccccc2S(=O)(=O)O)cc1
growth [1]: 95.6%
growth [2]: 100%
growth [3]: 104%
growth [4]: 94.5%
growth [5]: 93.4%
growth [6]: 102%
growth [7]: 110%
growth [8]: 102%
growth [9]: 106%
growth [10]: 102%
growth [11]: 90.3%
growth [12]: 104%
growth [13]: 94.2%
growth [14]: 103%
growth [15]: 90.2%
growth [16]: 95.1%
growth [17]: 97.8%
growth [18]: 94.4%

COc1cnc2c(c1)C(=O)c1c-2n(CCCN2CCNCC2)c(=O)c2cc(F)ccc12
growth [1]: -13.1% (active)
growth [2]: -30.9% (active)
growth [3]: 2.26% (active)
growth [4]: -0.468% (active)
growth [5]: 23%
growth [6]: -12.7% (active)
growth [7]: 23%
growth [8]: 2.67% (active)
growth [9]: 38.6%
growth [10]: 18.8%
growth [11]: 9.02% (active)
growth [12]: 4.74% (active)
growth [13]: -41.3% (active)
growth [14]: -53.7% (active)
growth [15]: 11.7%
growth [16]: -82.5% (active)
growth [17]: 2.69% (active)
growth [18]: -13.1% (active)

Nc1ccn(C2O[C@H](CO)[C@@H](O)[C@@H]2O)c(=O)n1 (stereo partly drawn)
growth [1]: 9.93% (active)
growth [2]: 64.4%
growth [3]: 34%
growth [4]: 70.1%
growth [5]: 83.4%
growth [6]: 55.6%
growth [7]: 51.9%
growth [8]: 67.6%
growth [9]: 107%
growth [10]: 34.6%
growth [11]: 80.5%
growth [12]: 81.2%
growth [13]: 45.3%
growth [14]: 45.9%
growth [15]: 24%
growth [16]: 32.4%
growth [17]: 53.5%
growth [18]: 58.1%

Cc1cc(C)c(C(=O)c2cccs2)c(C)c1
growth [1]: 86.1%
growth [2]: 98.1%
growth [3]: 106%
growth [4]: 98.1%
growth [5]: 109%
growth [6]: 101%
growth [7]: 97.7%
growth [8]: 113%
growth [9]: 109%
growth [10]: 105%
growth [11]: 102%
growth [12]: 109%
growth [13]: 122%
growth [14]: 107%
growth [15]: 99%
growth [16]: 101%
growth [17]: 106%
growth [18]: 110%

CCN(CC)CCNCC(=O)Oc1ccc(/C=C/C(=O)CC(=O)/C=C/c2ccc(OC(=O)CNCCN(CC)CC)c(OC)c2)cc1OC
growth [1]: -1.72% (active)
growth [2]: -46.2% (active)
growth [3]: 3.99% (active)
growth [4]: 36.6%
growth [5]: 44.3%
growth [6]: 27.3%
growth [7]: -24.5% (active)
growth [8]: 13.3%
growth [9]: -3.97% (active)
growth [10]: 71.6%
growth [11]: 26.6%
growth [12]: -49.4% (active)
growth [13]: -30% (active)
growth [14]: -26.5% (active)
growth [15]: 11.6%
growth [16]: -9.15% (active)
growth [17]: -24.9% (active)
growth [18]: -19.5% (active)

COc1ccc2c(c1)[n+](=O)c(/C=C/C(=O)c1cc(OC)c(OC)c(OC)c1)c(C)n2[O-]
growth [1]: -10.6% (active)
growth [2]: -45.8% (active)
growth [3]: 3.84% (active)
growth [4]: 84%
growth [5]: 62.8%
growth [6]: 102%
growth [7]: 32.1%
growth [8]: 19.4%
growth [9]: 90.7%
growth [10]: 52.8%
growth [11]: 28.3%
growth [12]: 73.3%
growth [13]: 34.6%
growth [14]: 21.7%
growth [15]: 18.1%
growth [16]: 17.9%
growth [17]: 112%
growth [18]: 80.9%
